# Test results published in PubChem BioAssay (EPA / NIEHS).
# Active and inactive are the calls of the source. Rule for the calls: active = hit-call score of the fitted dose curve at least 0.9, where 1 is the maximum; inactive = score below 0.9.
# Assay: ATG_BRE_CIS: Attagene CIS-FACTORIAL HepG2 Assay for human Bone Morphogenetic Protein (BMP) Response Element (BRE) (AID 2282933)
# Conditions: HepG2 BMP response element reporter, Attagene transcription factor profiling; actives raise or lower the signal
# Description: ATG_CIS is a cell-based, multiplexed-readout assay that uses HepG2, a human liver cell line, with measurements taken at 24 hours after chemical dosing in a 24-well plate.ATG_BRE_CIS is one of 52 assay component(s) measured or calculated from the ATG_CIS assay. It is designed to make measurements of mRNA induction, a form of inducible reporter, as detected with fluorescence intensity signals by Reverse transcription polymerase chain reaction (RT-PCR) and Capillary electrophoresis technology.Data from the assay component ATG_BRE_CIS was analyzed into 1 assay endpoint. This assay endpoint, ATG_BRE_CIS, was analyzed with bidirectional fitting relative to DMSO as the negative control and baseline of activity. Using a type of inducible reporter, measures of mRNA for gain or loss-of-signal activity can be used to understand the reporter gene at the transcription factor-level as they relate to the gene SMAD1. Furthermore, this assay endpoint can be referred to as a primary readout, because this assay has produced multiple assay endpoints where this one serves a reporter gene function. To generalize the intended target to other relatable targets, this assay endpoint is annotated to the dna binding intended target family, where the subfamily is Smad protein.
# Human liver HepG2 cells are transiently transfected with multiple reporter transcription units (MRTUs) in 6-well plates using FuGene 6 reagent (Roche; 3 ml FuGene/1 mg DNA). The MRTU constructs are regulated by a cis-regulating element (promoter). […] A major difference between the CIS and TRANS system is that in CIS activities of endogenous TFs are measured, whereas the TRANS assay evaluates changes in activities of exogenous, chimeric NR-Gal4 proteins. […] At the end of 24 hour incubation, total RNA was isolated using TriZol reagent (Invitrogen). The isolated RNA is then reverse-transcribed using oligo(dT) primer and Mo-MLV reverse transcriptase (Invitrogen) with DNAse I (Ambion) treatment for 30 min. The one-tenth of the produced cDNA was amplified by PCR using Taq DNA polymerase (Invitrogen) and two reporter sequence-specific primers. The PCR products were fluorescently labeled by primer extension with 6-arboxyfluorescein (6-FAM) 5'-labeled reporter sequence-specific primer (2 min at 95 C, 20 s at 68 C and 10 min at 72 C) and these products were digested with 5U of HpaI (New England Biolabs) for 2h at 37 C. The fragments were purified using Qiaquick PCR columns (Qiagen), analyzed on an ABI 3130xL genetic analyzer (Applied Biosystems) with peak positions identified by using a set of X-rhodamine (ROX)-labeled MapMarker1000 molecular weight standards (BioVentures). The raw capillary electrophoresis data was processed using Attagraph software (Attagene).
Structure (SMILES),AC50,outcome
COc1ccc(S(=O)(=O)N2C(=O)[C@@](c3ccccc3OC)(N3C[C@H](O)C[C@H]3C(=O)N(C)C)c3cc(Cl)ccc32)c(OC)c1,55.5 µM (active),–
Nc1ccc(S(=O)(=O)c2ccc(N)cc2)cc1,–,inactive
Nc1nc(N)c2nc(CNc3ccc(C(=O)N[C@@H](CCC(=O)O)C(=O)O)cc3)cnc2n1,–,inactive
NCCO,–,inactive
Cc1nc(-c2ccc3c(c2)CCN(CCC2CCC(NC(=O)/C=C/c4ccc(F)cc4)CC2)CC3)no1 (stereo not given),–,inactive
Cc1cc(NC(=O)C(=O)O)cc(C)c1Oc1ccc(O)c2c1CCC2,–,inactive
Oc1ccc2c(c1)OC[C@@H](N1CCC(O)(c3ccc(F)cc3)CC1)[C@H]2O,62.1 µM (active),–
CCCCOC(=O)CCCCCCCCC(=O)OCCCC,–,inactive
FC(F)(F)C(F)(F)C(F)(F)C(F)(F)C(F)(F)C(F)(F)CCI,–,inactive
COCCOC[C@H](CC1(C(=O)NC2CCC(C(=O)O)CC2)CCCC1)C(=O)Oc1ccc2c(c1)CCC2 (stereo not given in full),–,inactive
O=c1c(O)c(-c2ccc(O)c(O)c2)oc2cc(O)cc(O)c12,–,inactive
CC1=C(/C=C/C(C)=C/C=C/C(C)=C/CO)C(C)(C)CCC1,–,inactive
CN[C@H]1CC[C@@H](c2ccc(Cl)c(Cl)c2)c2ccc(S(N)(=O)=O)cc21,–,inactive
NC(=O)Cn1c(=O)cc(CCN2CCN(c3nccc4sccc34)CC2)c2ccc(F)cc21,–,inactive
CCCCCCCC=O,–,inactive
CC(C)c1ccc(C(=O)N=C(N)N)cc1S(C)(=O)=O,–,inactive
O=[N+]([O-])C(CO)(CO)CO,–,inactive
C1CCC(SSC2CCCCC2)CC1,–,inactive
Cc1cc(=O)[nH]c(=S)[nH]1,–,inactive
CCCCCC(=O)O,–,inactive

Structure (SMILES),AC50,outcome
CC=Cc1ccc(O)c(OC)c1,–,inactive
CCCCCCOCCO,–,inactive
CC(=O)OCCOCCOCCOC(C)=O,–,inactive
CCCCCCCCCCC,–,inactive
CNC(=O)[C@H]1O[C@@H](n2cnc3c(NCc4cc(Cl)ccc4OCc4cc(C)no4)ncnc32)[C@H](O)[C@@H]1N,–,inactive
CCOC(=O)CCC(=O)OCC,–,inactive
Cc1ccc(C)c(C)c1,–,inactive
CC1(C)CC(N=C=O)CC(C)(CN=C=O)C1 (stereo not given),–,inactive
Cc1ccc(N(C)C)cc1,–,inactive
CC(=O)OC/C=C(\C)CCC=C(C)C,–,inactive
Cc1nc(C)nc(N2C[C@@H](C)N(c3ccnc([C@@H](C)O)n3)[C@@H](C)C2)n1,–,inactive
COc1cc(-c2nc(NC(=O)c3cc4cc(C)cc(C)c4n3CC(=O)O)sc2CCC2CCCCC2)c(OC)cc1Cl,10.4 µM (active),–
C[Si]1(C)O[Si](C)(C)O[Si](C)(C)O[Si](C)(C)O1,–,inactive
CC(C)(C)c1cc(O)c(C(C)(C)C)cc1O,30.4 µM (active),–
Cc1cccc(C)c1O,–,inactive
COC(=O)c1ccc(O)cc1,–,inactive
CN1CCCC1=O,–,inactive
COc1cc(S(=O)(=O)O)c(C)cc1N=Nc1c(O)ccc2cc(S(=O)(=O)O)ccc12,–,inactive
Cc1oc(-c2ccccc2)nc1CCOc1cccc2c1ccn2CCC(=O)O,–,inactive
Cc1ccc(Cl)cc1,–,inactive
